{
  "source": "PubChem BioAssay AID588342",
  "about": "(National Center for Advancing Translational Sciences (NCATS), 2011)",
  "note": "In all, about 360,000 compounds went through this assay and about 25,000 (6.9%) were called active. Not shown: some 9% with an inconclusive outcome. The sample as a whole holds a higher share of actives than the screen did. Unmarked numbers belong to inactive results. Calls come from the whole dose curve; as a rule, active = well fitted inhibition curve with a large enough effect; inconclusive = small, poorly fitted or top-dose-only effect; inactive = flat fitted curve, though single readings scatter. Potency is the fitted concentration of half-maximal effect.",
  "data": [
    {"target": "Luciferin 4-monooxygenase (Photinus pyralis) (UniProt P08659)", "sequence (P08659 whole entry, looked up)": "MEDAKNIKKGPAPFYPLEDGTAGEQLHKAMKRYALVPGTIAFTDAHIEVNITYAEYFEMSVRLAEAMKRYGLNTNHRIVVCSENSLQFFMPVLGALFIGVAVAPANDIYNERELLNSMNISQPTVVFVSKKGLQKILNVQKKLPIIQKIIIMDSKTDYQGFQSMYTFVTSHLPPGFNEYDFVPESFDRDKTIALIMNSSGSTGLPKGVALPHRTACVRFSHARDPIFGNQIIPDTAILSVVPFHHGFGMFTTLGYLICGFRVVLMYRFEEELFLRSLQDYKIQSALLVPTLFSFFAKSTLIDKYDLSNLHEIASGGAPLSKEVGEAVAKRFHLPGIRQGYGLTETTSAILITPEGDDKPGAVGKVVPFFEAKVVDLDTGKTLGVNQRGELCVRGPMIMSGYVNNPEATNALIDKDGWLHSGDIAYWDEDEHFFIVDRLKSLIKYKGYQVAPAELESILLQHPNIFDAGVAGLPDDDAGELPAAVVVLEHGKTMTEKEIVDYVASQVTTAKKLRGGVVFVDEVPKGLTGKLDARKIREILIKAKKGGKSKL", "assay": "qHTS profiling assay for firefly luciferase inhibitor/activator using purifed enzyme and Km concentrations of substrates (counterscreen for miR-21 project); note: nearly all actives have a fitted effect of over 55% in size;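 for activity change, negative = inhibition: plate controls were vehicle for no effect and reference inhibitor for full effect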", "conditions": "purified FLuc, luminescence inhibition; series mostly up to 57.5 µM; activity change, negative = inhibition: at the top concentration", "method_in_brief": "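Purified P. pyralis luciferase (10nM final) with 10uM D-luciferin and 10uM ATP (Km levels) in 50mM Tris acetate pH 7.5, 10mM Mg acetate, 0.01% Tween-20, 0.05% BSA; qHTS 6-point titration, ~60 µM downward; luminescence read.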", "units": {"activity change, negative = inhibition": "%"}, "values": [
      {"smiles": "Cc1ccc(Cl)cc1NC(=O)CSc1nc2ccccc2nc1Cc1ccccc1", "activity change, negative = inhibition": -1.64},
      {"smiles": "Cc1ccc(CNS(=O)(=O)CCNC(=O)c2ccccc2)cc1", "activity change, negative = inhibition": -1.29},
      {"smiles": "CC(C)c1ccc(NC(=O)c2cc(S(=O)(=O)N3CCc4ccccc4C3)ccc2F)cc1", "activity change, negative = inhibition": -4.07},
      {"smiles": "COc1ccccc1NC(=O)CSC1=Nc2ccccc2C2=NC(CC(=O)NCc3cccs3)C(=O)N12", "note": "(stereo not given)", "activity change, negative = inhibition": 4.48},
      {"smiles": "CN1CCN(S(=O)(=O)c2cccc(C(=O)Nc3sccc3C#N)c2)CC1", "activity change, negative = inhibition": -0.762},
      {"smiles": "COc1ccc(NC(=O)Cn2c(=O)n(Cc3ccc(C(=O)NCc4ccccc4Cl)cc3)c(=O)c3ccccc32)cc1", "activity change, negative = inhibition": -5.56},
      {"smiles": "CC(=O)NS(=O)(=O)c1ccc(NC(=O)/C=C/c2ccccc2Cl)cc1", "Potency": "12 µM (active)"},
      {"smiles": "S=C(Nc1cccc(Br)c1)N1CCn2cccc2C1c1cccnc1", "note": "(stereo not given)", "activity change, negative = inhibition": 1.23},
      {"smiles": "Cc1ccc(C)c(NC(=O)CCC(=O)NNC(=O)c2cccs2)c1", "activity change, negative = inhibition": -2.71},
      {"smiles": "O=C(Cn1c(COc2ccccc2)nc2ccccc21)Nc1cc(Cl)c(Cl)cc1Cl", "Potency": "inactive"},
      {"smiles": "N/C(Cc1ccc([N+](=O)[O-])cc1)=N\\OC(=O)C1CCCCC1", "activity change, negative = inhibition": -3.28},
      {"smiles": "CCCOc1ccc(N/C=C/C(=O)C(C)(C)C)cc1", "Potency": "10.7 µM (active)"},
      {"smiles": "CCCN=C1NC(=O)C(CC(=O)NCCc2ccc(OC)c(OC)c2)S1", "note": "(stereo not given)", "activity change, negative = inhibition": 3.61},
      {"smiles": "O=C(CSC(=S)N1CCOCC1)c1ccccc1", "Potency": "3.01 µM (active)"},
      {"smiles": "COc1cc(OC)c(NC(=O)Cc2ccc(-n3c(C)nc4cccnc43)cc2)cc1Cl", "activity change, negative = inhibition": -14.7},
      {"smiles": "CC1(C)N=C(SCc2ccccc2Cl)c2ccccc2N1", "activity change, negative = inhibition": -13.1},
      {"smiles": "Cc1ccc2nc(SCC(=O)NC3CCCC3)[nH]c2c1", "activity change, negative = inhibition": 5.01},
      {"smiles": "Cc1cc(Cl)ccc1C(=O)C1CCCN(C(=O)c2nonc2C)C1", "note": "(stereo not given)", "activity change, negative = inhibition": 0.226},
      {"smiles": "O=C(CC(O)(C(F)(F)F)C(F)(F)F)Nc1ccc(Cl)c(Cl)c1", "activity change, negative = inhibition": 1.66},
      {"smiles": "Cc1cccc(NS(=O)(=O)c2ccc(C)c(C(=O)NCC(c3ccccc3)N(C)C)c2)c1", "note": "(stereo not given)", "activity change, negative = inhibition": -0.184},
      {"smiles": "Cc1ccsc1C(=O)NCCc1ccco1", "Potency": "21.3 µM (active)"},
      {"smiles": "CC1(C)Cc2c(sc(NC(=O)C(=O)N3CCOCC3)c2C#N)CO1", "activity change, negative = inhibition": 0.455},
      {"smiles": "COc1ccc(C(=O)Nc2cccc(S(C)(=O)=O)c2)cc1", "Potency": "16.9 µM (active)"},
      {"smiles": "CCOc1ccc(NC(=O)CN(Cc2ccccc2)S(=O)(=O)c2ccc(Cl)cc2)cc1", "activity change, negative = inhibition": -5.84},
      {"smiles": "CCOc1ccccc1NC(=O)CN1CCN(S(=O)(=O)c2ccc(Br)cc2)CC1", "activity change, negative = inhibition": -12},
      {"smiles": "COc1ccc(NC(=O)C2CCC(CNS(=O)(=O)c3csc(C(N)=O)c3)CC2)cc1OC", "note": "(stereo not given)", "activity change, negative = inhibition": -0.339},
      {"smiles": "O=C(/C=C/c1ccccc1)c1ccoc1", "Potency": "15.1 µM (active)"},
      {"smiles": "CCC(=O)N1c2ccccc2CC1C(=O)N1CCN(c2ccccc2)CC1", "note": "(stereo not given)", "activity change, negative = inhibition": 2.76},
      {"smiles": "CCOC(=O)c1ccc(-c2ccc(C(=O)Nc3cccnc3)o2)cc1", "Potency": "15.1 µM (active)"},
      {"smiles": "Cc1cccc(-n2c(Cc3cc(=O)[nH]c(=O)[nH]3)nnc2SC(C)C)c1", "activity change, negative = inhibition": -0.177}
    ]}
  ]
}
